Consider 39 molecules from PubChem BioAssay.

For some assays here: Measured potencies and affinities stand elsewhere. The source made the active and inactive calls. Unless noted, the rule behind the calls is not given here.

The first assay relates to Ras-related protein Rab-7a (dog), GTP binding. Nature of the assay: Rab7 GTP binding inhibitors, potency, dose response, biochemical, wildtype, multiplex bead flow cytometry (AID 1336). Particulars: bead-based flow cytometry, fluorescent GTP binding to Rab7; series mostly up to 100 µM. For orientation: In flow cytometry, cells or beads pass a laser one at a time.
Turning to `COc1cc2c(cc1OC)-c1cc(NC3CCCCCC3)nc(=O)n1CC2`, the call was inactive.
For the molecule `O=C1c2ccccc2-c2onc3ccc(Oc4ccccc4)c1c23`, the molecule was classed as inactive.
Consider `CCN(CC)c1ccc2c(c1)oc(=O)c1c(Cl)cc(=O)oc12`, for which the molecule was classed as inactive.
In the case of `CCOc1nnc(C)c2c(C)n(-c3cccc(OC)c3)nc12`, the outcome was inactive.
Consider `Cc1nnc(N2CCOCC2)c2nn(-c3ccccc3)c(C)c12`, for which the molecule was called inactive.
Take `O=C(C#Cc1ccccc1)c1cccc([N+](=O)[O-])c1`: the call was inactive.
For `COC(=O)c1ccc2nc(Nc3nc4c(F)cc(F)cc4s3)sc2c1`, the call was inactive.
Same read-out and setting: the entry for `COc1ccc(/C=C/C(=O)c2cc(Br)ccc(=O)c2O)cc1` is “inactive”; for `O=C(NNC(=S)NCc1ccc(Cl)cc1)c1ccc(Br)o1` it is “inactive”; for `O=C(O)c1ccccc1OCCOc1ccccc1` it is “inactive”.
As for `CN1C(=O)N(C)c2ccc(C=O)c3cccc1c23`, the molecule was called inactive.
Take `CCN1/C(=C/C=C/C=C/c2sc3ccccc3[n+]2CC)Sc2ccccc21`: the GTP binding, % of control was 4.4% [at 3.7 µM] (inactive).
With `O=C(C#Cc1cccc([N+](=O)[O-])c1)c1ccccc1`, the molecule was classed as inactive.
Regarding `O=C(O)c1cn(CCOc2ccccc2)c2ccccc12`, the call was inactive.
As to `CCOc1cccc(-c2nn3c(-c4ccco4)nnc3s2)c1`, the result was inactive.
`COC(=O)n1c(=S)oc2cc(Cl)ccc21`: the result was inactive.
For `O=C(/C=C/c1ccc(Cl)c([N+](=O)[O-])c1)c1cccnc1`, the molecule was classed as inactive.
With `COCCN1C(=O)/C(=C/c2ccc(N3CCCC3)cc2C)SC1=S`, the result was inactive.
For `N=c1c(C(=O)NCc2ccco2)cc2c(=O)n3ccccc3nc2n1CCc1ccccc1`, the call was inactive.
In the case of `O=C(OCC1O[C@@H](OC(=O)c2cc(O)c(O)c(O)c2)[C@@H](OC(=O)c2cc(O)c(O)c(O)c2)[C@@H](OC(=O)c2cc(O)c(O)c(O)c2)[C@@H]1OC(=O)c1cc(O)c(O)c(O)c1)c1cc(O)c(O)c(O)c1` (stereo partly specified), the call was inactive.
Regarding `COc1cccc2sc(Nc3nc(-c4ccccn4)cs3)nc12`, the call was inactive.
As for `COc1ccc(-c2csc(NC(=S)NC(=O)c3cccs3)n2)cc1OC`, the result was inactive.
The same measure, in the same setting: the entry for `Oc1ccc2ccccc2c1/C=N/Nc1nnc(-c2ncc[nH]2)c2ccccc12` is “inactive”; for `COc1ccc(NC(=O)CSc2ccc3nnc(-c4cccnc4)n3n2)c(OC)c1` it is “inactive”; for `O=C(c1nnsc1S(=O)(=O)c1ccc(Cl)cc1)N1CCOCC1` it is “inactive”.
Consider `CN(C)c1ccc(/C=C/C(=O)c2cccc(Br)c2)cc1`, for which the call was inactive.
As to `CN(c1ccccc1)c1ccc(/C=c2\s/c(=C(/C#N)C(=O)C(C)(C)C)n(Cc3ccco3)c2=O)cc1`, the outcome was inactive.
As for `CS(=O)(=O)N1N=C(c2ccccc2)CC1c1ccc2c(c1)OCO2` (stereo unspecified), the outcome was inactive.
Same read-out and setting: the entry for `COc1ccc(-c2nnc(SCC(=O)c3cccs3)o2)cc1` is “inactive”; for `COc1ccc(CNc2ccccc2C(=O)O)cc1` it is “inactive”; for `CCOC(=O)c1c(NC(=O)/C=C/c2ccc3c(c2)OCO3)sc(C)c1CC` it is “inactive”.
Consider `CCOC(=O)N1CCN(C(=O)CCc2ccc(S(=O)(=O)NCCc3ccccc3)cc2)CC1`, for which the outcome was inactive.
In the case of `CC(C)(C)c1ccc(C(=O)CC(Sc2ccc(Cl)cc2)C(=O)O)cc1` (stereo unspecified), the molecule was classed as inactive.
In the case of `NC(=S)N=Nc1c(O)[nH]c2ccc(F)cc12`, the molecule was classed as inactive.
For `COc1cc(/C=N\NC(=O)c2sc(N)nc2C)cc(OC)c1OC`, the outcome was inactive.
Consider `Cc1cc(C)c(C(=O)Cn2cnc3cc([N+](=O)[O-])ccc3c2=O)cc1C`, for which the call was inactive.
Regarding `O=C(COc1ncnc2cc([N+](=O)[O-])ccc12)NCCc1ccc(Cl)cc1`, the molecule was classed as inactive.
As to `COC(=O)C1=NN(C(=O)c2cccc(Br)c2)C(O)(c2ccc(Cl)cc2)C1` (stereo unspecified), the call was inactive.
On to `CC(C)(C)C(=O)/C=c1\s/c(=C\c2ccc(-c3ccc([N+](=O)[O-])cc3)o2)c(=O)n1CC(=O)NC(N)=O`, for which the molecule was classed as inactive.

A further assay deals with Ras-related C3 botulinum toxin substrate 1 (Homo sapiens) (UniProt P63000). As to the kind of experiment: wildtype Rac1 GTP binding inhibitors, dose response, biochemical, multiplex bead flow cytometry (AID 1340;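 active = dose curve with midpoint inside tested range, moderate steepness, plateau gap beyond fit error, low compound glow and bead-link interference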). The following applies: GST-Rac1 beads, Bodipy-FL-GTP binding; at 100 µM (top of the series) unless noted.
`COc1cc2c(cc1OC)-c1cc(NC3CCCCCC3)nc(=O)n1CC2` had a GTP binding signal, raw median fluorescence (lower = inhibition) (MCF (arbitrary fluorescence units)) of 145.
In turn, `O=C1c2ccccc2-c2onc3ccc(Oc4ccccc4)c1c23` returned a GTP binding signal, raw median fluorescence (lower = inhibition) (MCF (arbitrary fluorescence units)) of 183.
As for `CCN(CC)c1ccc2c(c1)oc(=O)c1c(Cl)cc(=O)oc12`, the GTP binding signal, raw median fluorescence (lower = inhibition) (MCF (arbitrary fluorescence units)) stood at 226.
With `CCOc1nnc(C)c2c(C)n(-c3cccc(OC)c3)nc12`, the GTP binding signal, raw median fluorescence (lower = inhibition) (MCF (arbitrary fluorescence units)) was determined as 194.
Molecule `Cc1nnc(N2CCOCC2)c2nn(-c3ccccc3)c(C)c12` came in with a GTP binding signal, raw median fluorescence (lower = inhibition) (MCF (arbitrary fluorescence units)) of 198.
In turn, `O=C(C#Cc1ccccc1)c1cccc([N+](=O)[O-])c1` gave a GTP binding signal, raw median fluorescence (lower = inhibition) (MCF (arbitrary fluorescence units)) of 92.8.
Molecule `COC(=O)c1ccc2nc(Nc3nc4c(F)cc(F)cc4s3)sc2c1` had a GTP binding signal, raw median fluorescence (lower = inhibition) (MCF (arbitrary fluorescence units)) of 286.
Turning to `COc1ccc(/C=C/C(=O)c2cc(Br)ccc(=O)c2O)cc1`, the GTP binding signal, raw median fluorescence (lower = inhibition) (MCF (arbitrary fluorescence units)) stood at 226.
Molecule `O=C(O)c1ccccc1OCCOc1ccccc1` displayed a GTP binding signal, raw median fluorescence (lower = inhibition) (MCF (arbitrary fluorescence units)) of 297.
Turning to `CCN1/C(=C/C=C/C=C/c2sc3ccccc3[n+]2CC)Sc2ccccc21`, the GTP binding signal, raw median fluorescence (lower = inhibition) (MCF (arbitrary fluorescence units)) amounted to 1.8.
Turning to `O=C(C#Cc1cccc([N+](=O)[O-])c1)c1ccccc1`, the GTP binding signal, raw median fluorescence (lower = inhibition) (MCF (arbitrary fluorescence units)) is 245.
Consider `CCOc1cccc(-c2nn3c(-c4ccco4)nnc3s2)c1`, for which the GTP binding signal, raw median fluorescence (lower = inhibition) (MCF (arbitrary fluorescence units)) came to 164.
`COC(=O)n1c(=S)oc2cc(Cl)ccc21` gave a GTP binding signal, raw median fluorescence (lower = inhibition) (MCF (arbitrary fluorescence units)) of 170.
Same read-out and setting: the figure for `O=C(/C=C/c1ccc(Cl)c([N+](=O)[O-])c1)c1cccnc1` is 206.
`COCCN1C(=O)/C(=C/c2ccc(N3CCCC3)cc2C)SC1=S` registered a GTP binding signal, raw median fluorescence (lower = inhibition) (MCF (arbitrary fluorescence units)) of 224.
`N=c1c(C(=O)NCc2ccco2)cc2c(=O)n3ccccc3nc2n1CCc1ccccc1` showed a GTP binding signal, raw median fluorescence (lower = inhibition) (MCF (arbitrary fluorescence units)) of 96.5.
In turn, `O=C(OCC1O[C@@H](OC(=O)c2cc(O)c(O)c(O)c2)[C@@H](OC(=O)c2cc(O)c(O)c(O)c2)[C@@H](OC(=O)c2cc(O)c(O)c(O)c2)[C@@H]1OC(=O)c1cc(O)c(O)c(O)c1)c1cc(O)c(O)c(O)c1` (stereo partly specified) returned a GTP binding signal, raw median fluorescence (lower = inhibition) (MCF (arbitrary fluorescence units)) of 145.
On to `COc1cccc2sc(Nc3nc(-c4ccccn4)cs3)nc12`, for which the GTP binding signal, raw median fluorescence (lower = inhibition) (MCF (arbitrary fluorescence units)) was 194.
On the same count and under the same terms, the figure for `COc1ccc(-c2csc(NC(=S)NC(=O)c3cccs3)n2)cc1OC` is 176; for `Oc1ccc2ccccc2c1/C=N/Nc1nnc(-c2ncc[nH]2)c2ccccc12` it is 138; for `COc1ccc(NC(=O)CSc2ccc3nnc(-c4cccnc4)n3n2)c(OC)c1` it is 165.
Molecule `O=C(c1nnsc1S(=O)(=O)c1ccc(Cl)cc1)N1CCOCC1` came in with a GTP binding signal, raw median fluorescence (lower = inhibition) (MCF (arbitrary fluorescence units)) of 289.
The molecule `CN(C)c1ccc(/C=C/C(=O)c2cccc(Br)c2)cc1` had a GTP binding signal, raw median fluorescence (lower = inhibition) (MCF (arbitrary fluorescence units)) of 225.
Molecule `CN(c1ccccc1)c1ccc(/C=c2\s/c(=C(/C#N)C(=O)C(C)(C)C)n(Cc3ccco3)c2=O)cc1` had a GTP binding signal, raw median fluorescence (lower = inhibition) (MCF (arbitrary fluorescence units)) of 180.
For `CS(=O)(=O)N1N=C(c2ccccc2)CC1c1ccc2c(c1)OCO2` (stereo unspecified), the GTP binding signal, raw median fluorescence (lower = inhibition) (MCF (arbitrary fluorescence units)) amounted to 247.
Take `COc1ccc(CNc2ccccc2C(=O)O)cc1`: the GTP binding signal, raw median fluorescence (lower = inhibition) (MCF (arbitrary fluorescence units)) was 44.1.
Regarding `CCOC(=O)c1c(NC(=O)/C=C/c2ccc3c(c2)OCO3)sc(C)c1CC`, the GTP binding signal, raw median fluorescence (lower = inhibition) (MCF (arbitrary fluorescence units)) worked out at 256.
The molecule `CCOC(=O)N1CCN(C(=O)CCc2ccc(S(=O)(=O)NCCc3ccccc3)cc2)CC1` returned a GTP binding signal, raw median fluorescence (lower = inhibition) (MCF (arbitrary fluorescence units)) of 0.
Take `CC(C)(C)c1ccc(C(=O)CC(Sc2ccc(Cl)cc2)C(=O)O)cc1` (stereo unspecified): the GTP binding signal, raw median fluorescence (lower = inhibition) (MCF (arbitrary fluorescence units)) was determined as 285.
Consider `Cc1cc(C)c(C(=O)Cn2cnc3cc([N+](=O)[O-])ccc3c2=O)cc1C`, for which the GTP binding signal, raw median fluorescence (lower = inhibition) (MCF (arbitrary fluorescence units)) is 161.
The same measure, in the same setting: the figure for `COC(=O)C1=NN(C(=O)c2cccc(Br)c2)C(O)(c2ccc(Cl)cc2)C1` (stereo unspecified) is 240.
On the same count and under the same terms, the figure for `CC(C)(C)C(=O)/C=c1\s/c(=C\c2ccc(-c3ccc([N+](=O)[O-])cc3)o2)c(=O)n1CC(=O)NC(N)=O` is 256.
